Screening results as filed in PubChem BioAssay.
aSyn UTR act – Activators via SNCA 5'UTR binding, MLPCN; alpha-synuclein 5'UTR reporter, activators screen; activity score, % (tested at 7.5 µM), hits read low; 7.1% of 300,000 active; AID 1814; in the data active = activity score below about -60%
* = called active by the depositor. A selection follows.

SMILES | aSyn UTR act
N#C/C(=C\c1ccc(N2CCOCC2)c([N+](=O)[O-])c1)c1nc2ccccc2[nH]1 | -163*
O=C(Nc1ccc2sccc2c1)c1ccc(Cl)s1 | -198*
Cc1ccc(-c2cc(C(=O)Nc3cc(C)ccc3C)[nH]n2)c(O)c1 | -86*
O=C(N/N=C/c1cccs1)c1cccc(NC(=O)c2ccc(Cl)cc2)c1 | 59
CSc1ccccc1NC(=S)NCc1ccc(Cl)cc1 | -110*
CC(C)(C)c1ccc(C(=O)NCCC(=O)N2CCCC2)cc1 | -105*
CCOC(=O)c1sc(NC(=O)CSc2nc3c(cc2C#N)CCCCC3)c(C#N)c1C | -143*
O=C(CSc1nnc2c(n1)[nH]c1ccccc12)Nc1ccc2c(c1)OCO2 | -80*
CCCn1c(C2CCCN2c2nc(-c3cccc(Br)c3)cs2)nc2ccccc21 (stereo not given) | -93*
COc1cccc2cc(C(=O)Nc3ccccc3C)/c(=N/O)oc12 | -114*
COc1ccc(NC(=O)c2cc3cc(OC)ccc3oc2=N)cc1 | -63*
COc1ccc(C)cc1NC(=O)c1cc2ccccc2o1 | -147*
O=C(Nc1ccc(CN2CCCCC2)cc1)c1c(F)c(F)c(F)c(F)c1F | -63*
COCCn1c(C)cc(C(=O)COC(=O)c2cncc(Br)c2)c1C | -121*
COc1ccc(CSc2nc3ccccc3[nH]2)cc1 | -189*
CCOC(=O)CC1COCCN1C(=O)c1ccc2oc(Cc3ccccc3)nc2c1 (stereo not given) | -132*
COc1ccc(-c2nnc(-c3ccc(N(C)C)cc3)o2)cc1 | -148*
Cc1cc(C)c2c(N)c(C(=O)Nc3ccccc3Cl)sc2n1 | -105*
Cc1cc(C(=O)Nc2ccc3[nH]ccc3c2)no1 | -152*
O=C(Nc1ccon1)c1cc2c(s1)CCCC2 | -113*
CC(C)(CO)NC(=O)c1ccc2nc(Cc3cccc(Cl)c3)oc2c1 | -102*
CCS(=O)(=O)n1nc(-c2ccc(Cl)cc2)nc1SCc1ccccc1 | -110*
COc1cccc(OCc2nc3ncc(Br)cc3[nH]2)c1 | -77*
COc1ccc2c(c1)C(=NO)c1cc(OC)ccc1-2 | -83*
N/C(=N\OC(=O)c1ccc(Cl)cc1)c1ccn[nH]1 | -77*
SMILES | aSyn UTR act
O=C(NNC(=S)Nc1cccc2ccccc12)c1cccc(Br)c1 | -79*
COC(=O)c1ccc(-c2ccc(/C=N/N3C(=O)C4C5C=CC(CC5)C4C3=O)o2)cc1 (stereo not given) | -191*
Fc1cccc2sc(Nc3nc4c(F)cccc4s3)nc12 | -210*
N/C(Cc1cccs1)=N\OC(=O)COc1ccc(Cl)cc1Cl | -154*
Nc1ccccc1C#Cc1ccccc1 | -162*
COc1ccc(CC(=O)NCc2ccc(-n3cccc3)cc2)cc1OC | 64
O=C1C2C(C(=O)N1/N=C/c1cccc([N+](=O)[O-])c1)C1C=CC2C12CC2 (stereo not given) | -153*
COc1cccc(NC(=O)COc2ccccc2C(N)=O)c1 | -75*
COc1cc(NC(=S)N2CCOCC2)c(OC)cc1Cl | -211*
C/C(=N\NC(=O)C(C)n1nc(C)c([N+](=O)[O-])c1C)c1ccccc1O (stereo not given) | 78
COc1cc(C2Nc3cc(Cl)c(S(N)(=O)=O)cc3S(=O)(=O)N2)ccc1OCc1ccccc1 (stereo not given) | -147*
Cc1ccc(C2=Nc3ccc(Br)cc3C(c3ccncc3)=NN2)cc1 | -70*
O=C(Nc1ccc(NC(=O)C2CCCCC2)nc1)c1ccco1 | -101*
Cn1cc(C(=O)N/N=C/C(Br)=C\c2ccccc2)ccc1=O | -83*
Cc1cc2oc3ccc(NCCCN4CCOCC4)cc3c(=O)c2cc1C | -97*
CN(C)S(=O)(=O)c1cccc(C(=O)Nc2ccc3c(c2)CCC3)c1 | -115*
c1ccc(CSc2ncn(-c3ccccc3)n2)cc1 | -138*
CCOC(=O)Cc1cc(=O)[nH]c(Nc2nc3ccccc3o2)n1 | -83*
Cn1c(CCNC(=O)c2cccs2)nnc1SCC(=O)Nc1nc(-c2ccccc2)cs1 | -73*
Brc1c(-c2ccc3c(c2)OCO3)nc2ncccn12 | -84*
N#CCc1nc(CSc2nc3ccccc3s2)cs1 | -116*
CCn1c(/C=C/c2ccccc2Cl)nc2ccccc2c1=O | -191*
NC(=S)Nc1cccc2cc3ccccc3cc12 | -101*
CCS(=O)(=O)N1Cc2ccccc2CC1C(=O)Nc1cccc(C)c1 (stereo not given) | -102*
COCc1nc2oc3ccccc3c(=O)c2cc1C(=O)OC | -89*
SMILES | aSyn UTR act
CC1Oc2ccccc2N(CC(=O)NCc2ccc3c(c2)OCO3)C1=O (stereo not given) | -106*
Cc1nc2sc(-c3ccccc3)cc2c(=O)n1N | 75
CC(C)c1ccc(/C=C/C2=NNC(=O)CC2)cc1 | 87
COc1cccc(NC(=O)Nc2ccccc2Br)c1 | -120*
N/C(=N\N=C\c1ccc(Br)o1)c1nonc1N | -116*
c1cnc2c(OCc3nc4ccccc4[nH]3)cccc2c1 | -293*
O=C(NCCc1ccccc1)C(=O)NCC1CCCO1 (stereo not given) | -64*
CCOC(=O)c1ccc(NC(=O)C(CC)CC)cc1 | -98*
CN(C)S(=O)(=O)c1ccc(C(=O)Nc2ccc3c(c2)CCC3)cc1 | -93*
CC(=O)c1ccc(OCc2cc(C(=O)NC(C)CCn3cccn3)no2)cc1 (stereo not given) | -164*
CC(C)c1nnc(NC(=O)c2nc(S(=O)(=O)Cc3ccccc3)ncc2Cl)s1 | -81*
Cc1cnc(NC(=O)CC2CCCC2)s1 | -131*
CC(C)(C)c1ccc(-c2noc(CCC(=O)NCC3CCCO3)n2)cc1 (stereo not given) | 104
Cc1cccc(C(=O)NC(=S)Nc2ccc(N3CCOCC3)cc2)c1 | -66*
COc1ccc(NC(=O)c2cc(Br)c(Br)s2)cn1 | -69*
COc1cccc(C(=O)NC(=O)Nc2cc(C)[nH]n2)c1 | -140*
CCN1/C(=C\C=C2\C(=O)N(C)C(=S)N2C)Sc2ccccc21 | -81*
Cc1cccc(NC(=O)Nc2ccc(F)cc2)n1 | -91*
COc1ccc(C)c2sc(=NC(=O)c3cccc(N4C(=O)CCC4=O)c3)n(C)c12 | -93*
S=C(NCCc1ccccn1)NC1CC2CCC1C2 (stereo not given) | -62*
Cc1nc2c(-c3ccc(F)cc3)cnn2c(N)c1-c1ccc(F)cc1 | -150*
Cc1cc2ncc(-c3ccc(Cl)cc3)c(N)n2n1 | -117*
Cc1ccc(OCC(=O)Nc2ccc(F)cc2)c([N+](=O)[O-])n1 | -167*
CCn1nc(C(=O)Nc2ccc(C)c(C)c2)c(Cl)c1Cl | -91*
O=Cc1ccc(O)c2ncccc12 | 63
SMILES | aSyn UTR act
COc1ccc(-c2cnn3c4c(c(C)nc23)CCN4C(C)C)cc1OC | -70*
O=C(c1cc(-c2ccc3c(c2)OCO3)on1)N1CCN(c2ccccc2)CC1 | -245*
c1ccc(CN2CCN(c3nc4ccccc4s3)CC2)cc1 | -150*
COc1ccc(OC)c(NC(=O)c2cc(-c3cc(C)ccc3O)n[nH]2)c1 | -104*
CCSc1nc2ccccc2n1C(=O)/C=C\c1ccc(OC)c(OC)c1 | -112*
Nc1c(-c2ccccc2)cnc2cc(-c3ccccc3)nn12 | -121*
Cc1ccc(/C=C2/SC(=S)N(CCCC(=O)Nc3ccc(O)cc3)C2=O)cc1 | 86
Cc1nn(CC(=O)c2ccccc2Cl)c(C)c1[N+](=O)[O-] | -177*
CCCSc1nnc(-c2ccccc2N)c(=O)[nH]1 | -70*
Cc1ccc(-c2cc(N)n[nH]2)cc1 | -73*
CC(C)C(=O)OCC(=O)Nc1ccc(N=Nc2ccccc2)cc1 | -186*
Cc1ccc(Nc2nc(N)nc(-c3oc4ccccc4c3C)n2)cc1 | 91
